The record followed here is paper PMC12136788.

Where a chain is given by its changes, count along the chain named. Whole data set: some 24,000 sequences, median “enrichment r” near 0.99, cut for the highest 2% near 3.7. Many of the other results were omitted from the sample, so the highest values are more common in it than they were.

To fix the notation:
B1: chr3:108363203:108363204:-_ENSMUSG00000068732_ENSMUST00000090546|mus_hu|FALSE|FALSE (ssRNA)
RNA: GGGAGUUCUACAGUCCGACGAUCCCAGGUUUUGAGACGAGGUACUUUCUUGAAGUAGGCACAGGUGCAAACAAAGAGCAAACCAAACACCAGAAUCCCAUCCAAGGAGUACACGUUCGUCAUGGCGGCUGGCCCUGGACCUGGCAACAGAGGAUUGAGCAUCA
B2: chr2:216981417:216981418:+_ENSG00000079246_ENST00000392132|hu_hu|hu_hu_hu_mus_True|48_58 (ssRNA)
RNA: GGGAGUUCUACAGUCCGACGAUCCUGAUACUGGUCCUUGCCAGCAAGGGCAUUAUCAGUGCCAUCUGUGCCAUAGAGGACUAAAGCAAUCUCAUCCUUGCUCUCCGAAAAUACCUGUCGUUGGACAAACAUAGUCAUCACUUUCAACAGAGGAUUGAGCAUCA
B3: 91404753_91404873_2338_CDS_ENSG00000122482_ENST00000337393|human|control|control (ssRNA)
RNA: GGGAGUUCUACAGUCCGACGAUCAGGUUUUUGGUCAACGCUGCUUUUAAUUGUAACAUUCUUAUGAGGAGAGCUGUUUUGAUUGCACAUGUUUACACCUGAUUGGGCAAUGCUUUUCCGAGCUUUCUGUAUUCUGUGUGGCCGCAACAGAGGAUUGAGCAUCA
B4: 77768493_77775406_9844_CDS_ENSG00000091656_ENST00000521891|human|control|control (ssRNA)
RNA: GGGAGUUCUACAGUCCGACGAUCACUGCUGAGAGACAGGGCAGGAGACGAAGUAGCUGAAGUAGGAAACCCAAGCAUGCCUGCACCGGGAGGUGUUAAAGUGUUUGAAUUUUGUGGAAAUCCCGGCAAGGAGGAUGGACCGUUCAACAGAGGAUUGAGCAUCA
B5: chr2:153593888:153593889:+_ENSMUSG00000027479_ENSMUST00000028981|mus_hu|FALSE|FALSE (ssRNA)
RNA: GGGAGUUCUACAGUCCGACGAUCAGUAGUGGGUGAGACACAUUUUGCAGAAUCCUGCCAAACAAAGGAACUGAAUAGGCUGUGGGCAAAGCAAAUGAGGGAGAGUUAAGGAAUGAAGUAUUUUAAAUAUUAAUAAUUAAUUCACAACAGAGGAUUGAGCAUCA
B6: chr2:153593888:153593889:+_ENSMUSG00000027479_ENSMUST00000028981|mus_mus|FALSE|FALSE (ssRNA)
RNA: GGGAGUUCUACAGUCCGACGAUCCUCAGUAGUGGGUAACACAUUUUGCAGAGUUCGCCAAACAAAGGAAUUGAAUAGGCUAUGGGUAAAGCAAUUGAGGGAGAAUUAAGGAAUGAAGUAUUUUAAAUAUUAAUAUUUCAGUCACAACAGAGGAUUGAGCAUCA
B7: chr6:39351226:39351227:-_ENSMUSG00000029922_ENSMUST00000031985|mus_hu|FALSE|FALSE (ssRNA)
RNA: GGGAGUUCUACAGUCCGACGAUCGACAAAGUUAGAUGUGAUCCGGCAUUCUGGGCAGGACUUUAUGAUCUUGCUCUCAAAUUGCUUAGCACUCCUCCACUUGCGAAUGCACUUGAGACAGUAGGUGUGGUUGCAGUUGGAGAGCAACAGAGGAUUGAGCAUCA
B8: chr3:54535082:54535083:-_ENSMUSG00000027752_ENSMUST00000029316|mus_mus|FALSE|FALSE (ssRNA)
RNA: GGGAGUUCUACAGUCCGACGAUCGCAGGCAUCCAAAAUGUUCCCAUCGUAGUCUAGACAAAUGAGGUCACAGUAUAGAACCCAAGCAAGCUUGCCUGGAGAAAUGCAUAAAUCCUCUUUCUUAAUCACCUGUGAGUUGUCAACCAACAGAGGAUUGAGCAUCA
B9: chr4:144447494:144447495:+_ENSG00000153147_ENST00000283131|hu_hu|motif|central (ssRNA)
RNA: GGGAGUUCUACAGUCCGACGAUCCCAGUUGUGUAAUGUAGACUUAGGAACCAAAACCAUAUGAGGCCCAGGAAUGUUUCGGUAAUGUUUCAUGUACCCAAGAAGAGAAAUUGUUUGAAGAGUCUUUCCUAGGCCCAUUUCAUCCAACAGAGGAUUGAGCAUCA
B10: chr11:75578338:75578339:+_ENSMUSG00000020849_ENSMUST00000067664|perfect_dup|FALSE|FALSE (ssRNA)
RNA: GGGAGUUCUACAGUCCGACGAUCAAAGGGGAGGGGAGAAAAAAAAAAAAGAAAAAGAAAGAAAAACAACAGGGCAGGAACCUAAAUUCUGAGACCAAAUGUGAAAGUCAAAUUUGGUGGUUCUCAGUGACAAUGGGGAACUUCCAACAGAGGAUUGAGCAUCA
B11: chrX:7701523:7701524:-_ENSMUSG00000031166_ENSMUST00000033506|mus_mus|FALSE|FALSE (ssRNA)
RNA: GGGAGUUCUACAGUCCGACGAUCCAGGCAAGUGUGGGGUCCACCCAAACAGUAGCUGCCAAUGUUGGGGAGUUUGACAACCUAACCUGGUGAAAGCCCCGUGGUUGAACUUAACAUUCUGCACCUAAUUUCCCUACUGCUGUCCAACAGAGGAUUGAGCAUCA
B12: 18505133_18505253_973_CDS_ENSG00000101310_ENST00000262544|human|control|control (ssRNA)
RNA: GGGAGUUCUACAGUCCGACGAUCUUCACAGCUUAGCUCAUGAACCUGCACCAUCCUUCCAAAUGUGAUCAGACCCACCAGAGCAUCUGGAGGAAGAAGACUCAGGGACAUCUGCAGGGACUCUUUGAGUGCUUGAAGGUCAUCCAACAGAGGAUUGAGCAUCA
B13: chr2:69570450:69570451:+_ENSMUSG00000042133_ENSMUST00000090858|mus_hu|FALSE|FALSE (ssRNA)
RNA: GGGAGUUCUACAGUCCGACGAUCACAAAGACAACGAAAGUUCUCGCAUGUUUUGGGGCACACAUCAGAAAAUAAUUCAAAGACAACUCUUCCAGCAGGUUGAUUGUUAAUGGCAAUGUCAAAAAAACAUCGAGGACGUUGAACCAACAGAGGAUUGAGCAUCA
B14: chr11:75578338:75578339:+_ENSMUSG00000020849_ENSMUST00000067664|perfect_dup|motif|central (ssRNA)
RNA: B10 RNA with U82G, A83G
B15: 36153137_36166621_529_CDS_ENSG00000145604_ENST00000274255|human|control|control (ssRNA)
RNA: GGGAGUUCUACAGUCCGACGAUCCGCUAGGCGAUACCACCUCUUACAAACACCAGAGACCUUUAGCAGCUCAGGGAGGCACAGACAGGAAAAGAUUCCCAAGAGCAGCUCAUCCGGAAGGGAGUCCCAUGAAACACCUGGAAACAACAGAGGAUUGAGCAUCA
B16: chr4:124323795:124323796:+_ENSG00000164056_ENST00000339241|hu_hu|motif|central (ssRNA)
RNA: GGGAGUUCUACAGUCCGACGAUCCCAUGAGUUAGACCUUGGCAACAGGGGAAGAGAAGGUGGGAAACAGGGAAAAAUUCGGAAGAAAACAAAAACAAAAACAAAAACAAAAAACAGCCACAACUUGAAAGCUAAAAGUUCAGGCAACAGAGGAUUGAGCAUCA
B17: chr15:103023242:103023243:-_ENSMUSG00000009575_ENSMUST00000118152|mus_hu|FALSE|FALSE (ssRNA)
RNA: GGGAGUUCUACAGUCCGACGAUCAACAUCUGAACUAGCAGCUUUGAUGAGGGGUGGGGGGCAGAAAAUUUGCCGAGUCACUAAGUAGUUCCAGUCUUGGAGACAGCUCAGUGAGGACCAAAGCCUGUGUGUCAGGCUUAAACUCAACAGAGGAUUGAGCAUCA
B18: chr7:135839593:135839594:+_ENSMUSG00000042105_ENSMUST00000151237|mus_hu|FALSE|FALSE (ssRNA)
RNA: GGGAGUUCUACAGUCCGACGAUCAGAAUCAGUCACUUCAACAGAGUAAAGCUCUAAAGACACCAGACGAACCAAUACUUGUUGGAAUAUGCCAUACAACUUUCUUACUGUGGGGAUUACAGGGGCAGCCCUGGUUCUGUGUGGCAACAGAGGAUUGAGCAUCA
B19: chr7:116176368:116176369:+_ENSMUSG00000031028_ENSMUST00000033341|mus_hu|FALSE|FALSE (ssRNA)
RNA: GGGAGUUCUACAGUCCGACGAUCAGACACACACAUACACAGACGGACACAGAGCACCUUGGAGCCAGAAGGAAAGGAAAGCUAGACUUGGAGAAGAGUUGGGGAAGUGAACUUCACCACUCUGCAGAAUUGUUCUGGGGCAGACAACAGAGGAUUGAGCAUCA
B20: chr4:124323795:124323796:+_ENSG00000164056_ENST00000339241|hu_hu|FALSE|FALSE (ssRNA)
RNA: B16 RNA with G80U, G81A
B21: chr4:99801976:99801977:-_ENSG00000151247_ENST00000280892|hu_hu|motif|central (ssRNA)
RNA: GGGAGUUCUACAGUCCGACGAUCAACACAUUUAUGGAUUCUGGGGAUGUGUACUGUAAUUCUUUGAUUGGGAUAGUGGAAACUCGGGCCAAAAAAAAAAAAAAAAAUGAACACAGAAGUACAAGACAAAGGCGAAUGAGACUUCAACAGAGGAUUGAGCAUCA

The target in the test is T1, UNK ZnF1-3 (human, UniProt Q9C0B0 31-174).
T1 sequence: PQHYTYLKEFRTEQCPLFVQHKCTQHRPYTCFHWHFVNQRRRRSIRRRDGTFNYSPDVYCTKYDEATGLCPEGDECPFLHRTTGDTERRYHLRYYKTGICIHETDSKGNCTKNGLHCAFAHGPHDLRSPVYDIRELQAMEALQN
Briefly: nsRBNS (natural sequence RNA bind-n-seq); RBNS binding buffer (assumed for nsRBNS): 25 mM Tris pH 7.5, 150 mM KCl, 3 mM MgCl2, 0.01% Triton X-100, 500 ug/ml BSA, 20 U/ml SUPERase-In, 4 C; UNK is unkempt and MSI1 is Musashi-1; names of the RNAs are library labels; protein concentration not given here; high values mean tight binding.
B1 displayed a binding signal of 1.56 enrichment R.

Molecule B2 had a binding signal of 0.722 enrichment R.

For the molecule B3, the binding signal turned out to be 0.646 enrichment R.

B4: the binding signal worked out at 1.52 enrichment R.

The molecule B5 had a binding signal of 4.38 enrichment R.

B6: the binding signal came out at 2.24 enrichment R.

In the case of B7, the binding signal was 0.754 enrichment R.

In the case of B8, the binding signal amounted to 1.32 enrichment R.

As to B9, the binding signal is 1 enrichment R.

For B10, the binding signal turned out to be 4.7 enrichment R.

B11: the binding signal was 1.26 enrichment R.

On to B12, for which the binding signal is 1.32 enrichment R.

B13 yielded a binding signal of 1.49 enrichment R.

Turning to B14, the binding signal was 5.06 enrichment R.

Turning to B15, the binding signal is 1.46 enrichment R.

Consider B16, for which the binding signal is 3.58 enrichment R.

As for B17, the binding signal is 1.22 enrichment R.

The molecule B18 came in with a binding signal of 1.69 enrichment R.

Regarding B19, the binding signal worked out at 3.99 enrichment R.

In the case of B20, the binding signal came out at 4.13 enrichment R.

Regarding B21, the binding signal was determined as 3.29 enrichment R.
